RORgamma inh: qHTS for inhibitors of ROR gamma transcriptional activity; Nuclear receptor ROR-gamma (Mus musculus), P51450; Drosophila S2 Gal4-RORgamma UAS-luciferase reporter, 20 h; Potency, µM (doses to about 53.6 µM), usual class: inhibitors; 5.4% of 310,000 active; AID 2551, 2010; also: nearly all actives have a fitted effect of over 60% in size
Target sequence (P51450 whole entry, looked up, the tested form may be a part): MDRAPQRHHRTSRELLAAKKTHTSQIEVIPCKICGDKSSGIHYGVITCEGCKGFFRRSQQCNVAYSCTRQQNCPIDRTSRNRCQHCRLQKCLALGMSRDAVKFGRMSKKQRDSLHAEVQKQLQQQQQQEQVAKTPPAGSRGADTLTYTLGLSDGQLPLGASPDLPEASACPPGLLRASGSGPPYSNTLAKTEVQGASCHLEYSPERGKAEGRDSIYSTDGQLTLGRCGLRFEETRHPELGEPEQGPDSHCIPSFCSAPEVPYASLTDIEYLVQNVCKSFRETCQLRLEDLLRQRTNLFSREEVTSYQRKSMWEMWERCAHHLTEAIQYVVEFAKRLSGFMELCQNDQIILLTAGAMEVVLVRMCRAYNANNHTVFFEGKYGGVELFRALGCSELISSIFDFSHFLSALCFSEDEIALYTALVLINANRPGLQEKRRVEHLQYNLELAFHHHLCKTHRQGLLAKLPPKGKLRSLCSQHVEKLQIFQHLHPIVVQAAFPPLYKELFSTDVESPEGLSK
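Luminescence from a UAS-regulated Photinus luciferase reporter in stably transfected Drosophila Schneider cells is measured; decreased signal marks ROR gamma inhibition. Fusion expression is induced by 700 uM copper sulfate for 20 hr.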
IL1B secr inh: qHTS for Inhibitors of Inflammasome Signaling: IL-1-beta AlphaLISA Primary Screen | THP-1 LPS/ATP IL-1B secretion, AlphaLISA, 16 h; hits give low values | activity change, % at 57.5 µM | 4.7% of 360,000 active; in the data active = activity change below about -50%; inconclusive = mostly about -30% to -49%
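Secreted IL-1B measured by AlphaLISA bead assay after 16 h compound exposure of THP-1 cells; compounds (final up to 57.5 uM) added 1 h before LPS (250 ng/mL) and ATP (1.25 mM) stimulation; lower signal means less secretion.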
DT40 TDP1 CPT: qHTS for Inhibitors of human tyrosyl-DNA phosphodiesterase 1 (TDP1): qHTS in cells in presence of CPT; Potency, µM (top dose mostly 46.2 µM), actives largely listed as inhibitors; 12% of 420,000 active; chicken DT40 Tdp1-/-;hTDP1 cells + 20 nM CPT, ATP luminescence, 48 h; also: nearly all actives have a fitted effect of over 55% in size
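Cell growth measured by CellTiter-Glo luminescence after a minimum 48 h, 37 C compound exposure with 20 nM CPT in Tdp1-knockout DT40 cells stably expressing hTDP1, seeded 400/well; qHTS titration format.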
ELG1 DNA repair: qHTS screen for small molecules that inhibit ELG1-dependent DNA repair in human embryonic kidney (HEK293T) cells expressing luciferase-tagged ELG1 | 2.3% of 330,000 active | Potency, µM (top dose mostly 46.1 µM), usual class: inhibitors | HEK293T ELG1-luciferase reporter, luminescence, 16 h; DNA damage induced by 5-fluorouridine; also: nearly all actives have a fitted effect of over 55% in size
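Cells (2,000 per well) received 5-fluorouridine plus test compound or DMSO and were incubated 16 hr at 37 °C, 5% CO2. Luciferase activity was read by luminescence 30 min after ONE-Glo addition; signal suppression marked inhibition of damage-induced ELG1 function.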
DT40 TDP1 no CPT: qHTS for Inhibitors of human tyrosyl-DNA phosphodiesterase 1 (TDP1): qHTS in cells in absence of CPT; DT40 Tdp1-/- hTDP1 cells, no CPT, ATP luminescence, 48 h; Potency, µM (series often up to 46.2 µM), usual class: inhibitors; 15% of 420,000 active; AID 686978, 2013; also: nearly all actives have a fitted effect of over 55% in size
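Growth of hTDP1-complemented DT40 Tdp1-knockout cells is measured by ATP luminescence after at least 48 hr compound exposure at 37 °C, with DMSO substituting for the 20 nM CPT used in the parallel screen.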
Gal4-VP16 FLuc: VP16 counterscreen qHTS for inhibitors of ROR gamma transcriptional activity; Drosophila S2 Gal4-VP16 UAS-luciferase, luminescence, 20 h; Potency, µM (top dose mostly 53.6 µM), usual class: inhibitors; 3.5% of 310,000 active; AID 2546, 2010;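 also: Gal4-VP16 expression switched on by copper sulfate through the metallothionein promoter; nearly all actives have a fitted effect of over 50% in size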
Each line names hits and unclear results; the compound was inactive in the other large screens. In the library only some 21% were active in any assay of this set; here they are far more common. Unless noted, calls follow the shape of the dose curve; as a rule, active = well fitted curve in the direction sought with a large enough effect; inconclusive = small, poorly fitted or top-dose-only effect, or another doubt; inactive = no such curve, though single readings can be large; an effect the other way counts as inactive or inconclusive.

CCOC(=O)c1c(C)[nH]c(C2=NNC(=Nc3ccc(OCC)cc3)SC2)c1C	RORgamma inh inconclusive, IL1B secr inh -52, DT40 TDP1 CPT 16µM, ELG1 DNA repair inconclusive, DT40 TDP1 no CPT 16µM, Gal4-VP16 FLuc inconclusive
Cc1nn(Cc2ccccc2)c(Cl)c1/C=C/C(=O)OC(C)C(=O)N1CCCC1 (stereo not given)	ELG1 DNA repair inconclusive, DT40 TDP1 no CPT inconclusive
COCc1nn2cc(-c3ccc(C)cc3)nc2s1	DT40 TDP1 no CPT inconclusive (no result: RORgamma inh, IL1B secr inh, ELG1 DNA repair, Gal4-VP16 FLuc)
Cc1cc(NC(=O)CN2CCCCC2)n(-c2ccccc2)n1	DT40 TDP1 no CPT inconclusive
CN(C)c1ccc(/C=N/NC(=O)c2ccccc2Cl)cc1	IL1B secr inh inconclusive, DT40 TDP1 CPT 5.8µM, ELG1 DNA repair inconclusive, DT40 TDP1 no CPT 7.3µM, Gal4-VP16 FLuc inconclusive
CCCC(=O)Nc1ccc2c(c1)nc(CN1CCN(C(=O)OCC)CC1)n2C(C)C	DT40 TDP1 CPT 0.651µM, DT40 TDP1 no CPT 0.0651µM (no result: RORgamma inh, IL1B secr inh, ELG1 DNA repair, Gal4-VP16 FLuc)
O=C(Nc1ccc(NC(=O)C2CC2)cn1)c1ccccc1Cl	RORgamma inh inconclusive, DT40 TDP1 CPT inconclusive, ELG1 DNA repair inconclusive, DT40 TDP1 no CPT inconclusive
Cc1ccc(-c2[nH]ncc2/C=N/n2c(C)nc3ccccc3c2=O)cc1	ELG1 DNA repair 9.2µM (no result: IL1B secr inh)
COCCNC(=O)C1CCCN(C(=O)c2ccc(C(F)(F)F)nc2C)CC1 (stereo not given)	none (no result: RORgamma inh, ELG1 DNA repair, Gal4-VP16 FLuc)
COCCN(CC(=O)Nc1cccc(C)c1C)C(=O)c1ccc(S(=O)(=O)N2CCOCC2)cc1	none (no result: RORgamma inh, Gal4-VP16 FLuc)
CCOc1ccccc1C(=S)NC1CCCCC1	RORgamma inh 10µM, Gal4-VP16 FLuc inconclusive
S=C1SCN(Cc2cccnc2)CN1Cc1ccccc1	RORgamma inh 3.2µM, IL1B secr inh -107, DT40 TDP1 CPT 2.9µM, DT40 TDP1 no CPT 4.6µM, Gal4-VP16 FLuc 6.3µM
O=C1CC(Sc2nnc(-c3ccccc3)o2)C(=O)N1c1ccccc1 (stereo not given)	RORgamma inh 1.3µM, DT40 TDP1 CPT 2.9µM, ELG1 DNA repair inconclusive, DT40 TDP1 no CPT 4.6µM, Gal4-VP16 FLuc 4µM
N/C(=N\N=C\c1ccc2c(c1)OCO2)SC1CC(=O)N(c2ccc(C(=O)O)cc2)C1=O (stereo not given)	none
O=C(Nc1ccccc1)Nc1cccc2nsnc12	IL1B secr inh -73.8, DT40 TDP1 CPT inconclusive, ELG1 DNA repair inconclusive, DT40 TDP1 no CPT inconclusive
COc1ccc(CCNC(=O)C2CCCN(S(=O)(=O)c3ccc(F)cc3)C2)cc1 (stereo not given)	DT40 TDP1 CPT inconclusive, DT40 TDP1 no CPT 16.4µM
CC(Oc1ccc2oc3ccccc3c2c1)C(=O)NC12CC3CC(CC(C3)C1)C2 (stereo not given)	RORgamma inh inconclusive, DT40 TDP1 CPT 16µM, DT40 TDP1 no CPT 29µM, Gal4-VP16 FLuc inconclusive
CCOC(=O)c1c(S(=O)(=O)NCC(=O)Nc2ccc(C(C)=O)cc2)c(C)n(C)c1C	none (no result: RORgamma inh, IL1B secr inh, ELG1 DNA repair, Gal4-VP16 FLuc)
CCc1ccc(C2C3=C(CC(C)(C)CC3=O)OC3=C2C(=O)CC(C)(C)C3)cc1	DT40 TDP1 CPT inconclusive, DT40 TDP1 no CPT 23µM
S=C(c1ccc(-c2ccccc2Cl)o1)N1CCOCC1	IL1B secr inh -91, DT40 TDP1 CPT inconclusive, ELG1 DNA repair inconclusive, DT40 TDP1 no CPT inconclusive
CCCCn1c(SCC(=O)c2ccc(O)c(O)c2)nc2ccsc2c1=O	DT40 TDP1 CPT 15µM, DT40 TDP1 no CPT 23µM
Oc1ccc2ccccc2c1CNc1ccc2ccccc2c1	IL1B secr inh -100, DT40 TDP1 no CPT inconclusive (no result: RORgamma inh, ELG1 DNA repair, Gal4-VP16 FLuc)
Cc1ccc(C(=O)Cn2c(=N)n(CCN3CCOCC3)c3ccccc32)cc1	DT40 TDP1 CPT inconclusive, DT40 TDP1 no CPT inconclusive (no result: RORgamma inh, Gal4-VP16 FLuc)
CCOc1ccccc1Nc1sc(C(=O)c2ccccc2)c(N)c1C(=O)Nc1ccccc1	DT40 TDP1 CPT 10µM, DT40 TDP1 no CPT 9.2µM (no result: RORgamma inh, IL1B secr inh, ELG1 DNA repair, Gal4-VP16 FLuc)
COC(=O)c1ccccc1C(=O)N(Cc1cccnc1)CC1CCCN(C2CCCCC2)C1 (stereo not given)	none
CSc1ccc(C2c3c(-c4ccccc4O)n[nH]c3C(=O)N2Cc2ccncc2)cc1 (stereo not given)	DT40 TDP1 CPT 23µM, DT40 TDP1 no CPT 18µM (no result: RORgamma inh, IL1B secr inh, ELG1 DNA repair, Gal4-VP16 FLuc)
COc1cc(NC(=O)CN(C)Cc2cccc(F)c2)c(C)cc1[N+](=O)[O-]	DT40 TDP1 CPT inconclusive, DT40 TDP1 no CPT 21µM
COc1cc(C(=O)Oc2ccccc2/C=N/NC(=O)c2ccc(C)cc2)cc(OC)c1OC	DT40 TDP1 CPT 1µM, ELG1 DNA repair inconclusive, DT40 TDP1 no CPT 0.65µM
C=CC(C)(C)c1[nH]c2ccccc2c1C1=C(O)C(=O)C(c2c[nH]c3c(CC=C(C)C)cccc23)=C(O)C1=O	DT40 TDP1 CPT 13µM, DT40 TDP1 no CPT 13µM, Gal4-VP16 FLuc inconclusive (no result: IL1B secr inh, ELG1 DNA repair)
COc1ccc(/C=N/NC(=O)NC23CC4CC(CC(C4)C2)C3)c(OC)c1	IL1B secr inh -69, DT40 TDP1 CPT inconclusive, DT40 TDP1 no CPT 23µM
COc1ccccc1C1CC(c2ccc(C)cc2)Nc2ncnn21 (stereo not given)	DT40 TDP1 CPT inconclusive, DT40 TDP1 no CPT 18.4µM
COc1cc(NC(=O)CCN2CCN(c3ccccc3F)CC2)cc(OC)c1	IL1B secr inh inconclusive, DT40 TDP1 CPT 29.1µM
CC(=O)N1c2ccc(F)c(F)c2C[C@H]1C	ELG1 DNA repair inconclusive (no result: RORgamma inh, Gal4-VP16 FLuc)
COc1ccc(CNC(=O)Cc2c(C)c3ccc(O)cc3oc2=O)cc1	none (no result: RORgamma inh, IL1B secr inh, ELG1 DNA repair, Gal4-VP16 FLuc)

Compound activity: PubChem BioAssay, National Center for Advancing Translational Sciences (NCATS)
